# Bioassay records: PubChem BioAssay, several laboratories
# The list is not random: actives were taken first. Their share in the collection is about 4.2%.
# E coli RNAP = E. coli RNAP inhibitors, biochemical. DNA-directed RNA polymerase subunit beta (Escherichia coli (strain K12)), P0A8V2. E. coli RNA polymerase, fluorescence transcription assay. inhibition, %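 (tested at 10 µM)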. 62,000 compounds, 0.2% hits; in the data active = inhibition above about 20%
# CD11b adhes inh = inhibitors of CD11b/CD18 adhesion to fibrinogen, primary screen, K562 cells, luminescence | Integrin beta-2 (Homo sapiens) + Integrin alpha-M (Homo sapiens), P05107+P11215 | ATPlite luminescence; Mn2+ added to activate the integrin | inhibition, % at 10 µM | 93,000 compounds, 0.54% hits | AID 1497, 2009;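 active = primary inhibition of 50% or more at 10 µM, then 40% or more on retest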
# Target sequence (P05107 whole entry, looked up, other chains not shown): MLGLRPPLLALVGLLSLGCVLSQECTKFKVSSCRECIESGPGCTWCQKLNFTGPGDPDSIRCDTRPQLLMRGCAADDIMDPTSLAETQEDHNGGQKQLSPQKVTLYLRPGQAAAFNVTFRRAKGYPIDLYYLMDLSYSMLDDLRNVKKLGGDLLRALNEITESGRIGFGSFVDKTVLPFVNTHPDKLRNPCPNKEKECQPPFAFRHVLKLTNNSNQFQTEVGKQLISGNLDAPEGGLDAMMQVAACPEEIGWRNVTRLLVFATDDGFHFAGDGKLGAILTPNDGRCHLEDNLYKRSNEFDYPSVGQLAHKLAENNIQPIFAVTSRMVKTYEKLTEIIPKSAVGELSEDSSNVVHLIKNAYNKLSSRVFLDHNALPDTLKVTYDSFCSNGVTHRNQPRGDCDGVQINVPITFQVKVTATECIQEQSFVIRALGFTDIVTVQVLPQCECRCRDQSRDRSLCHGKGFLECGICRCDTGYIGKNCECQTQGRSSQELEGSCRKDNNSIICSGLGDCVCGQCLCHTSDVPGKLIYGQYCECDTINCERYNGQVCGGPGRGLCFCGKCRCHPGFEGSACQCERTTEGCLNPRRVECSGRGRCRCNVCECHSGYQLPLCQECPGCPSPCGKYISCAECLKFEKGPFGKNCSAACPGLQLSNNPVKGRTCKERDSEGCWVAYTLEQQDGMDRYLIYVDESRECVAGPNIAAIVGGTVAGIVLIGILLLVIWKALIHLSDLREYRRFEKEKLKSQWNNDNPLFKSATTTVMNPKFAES
# Cav3 T inh = Cav3.2 calcium influx blockers – cell-based, Fluo-4 calcium fluorescence, FDSS, MLSMR library, primary screen | Voltage-dependent T-type calcium channel subunit alpha-1H (Homo sapiens), O95180 | B-score at 10 µM | 100,000 compounds, 4% hits | Cav3.2-expressing cells; hits give low values;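 active = single-dose well whose peak fluorescence ratio is a statistical outlier from its plate by either plate-standardised score or position-corrected B-score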
# Pyk2 oligo antag = antagonists of Pyk2 self-association, primary screen, Q293 cells, FERM NanoBiT luminescence, HTS. 99,000 compounds, 0.83% hits. Protein-tyrosine kinase 2-beta (Homo sapiens), Q14289. hits give low values. z-score (the deposit names both 25 µM and 10 µM);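 active = Z-score of -3 or lower, scaled per plate to the spread of control and sample wells; inactive = z-score above -3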;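 note: negative z-score means lost luminescence so less FERM oligomerization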
# CD11b adhes enh = enhancers of CD11b/CD18 adhesion to fibrinogen, primary screen, K562 cells, luminescence. Integrin beta-2 (Homo sapiens) + Integrin alpha-M (Homo sapiens), P05107+P11215. ATPlite luminescence. activation, % at 10 µM. 93,000 compounds, 0.07% hits. AID 1499, 2009;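 active = 10 µM primary screen giving 50% or more activity, confirmed by 40% or more on retest at that dose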
# Hits are given with their value; i = inactive; nt = not tested or not shown.
SMILES,E coli RNAP,CD11b adhes inh,Cav3 T inh,Pyk2 oligo antag,CD11b adhes enh
CC(C)n1c(SCC(=O)Nc2nc3ccccc3s2)nc2c1c(=O)n(C)c(=O)n2C,nt,nt,i,-3.7,nt
Cn1c(SCC(=O)N2CCN(c3ccccc3)CC2)nnc1-c1ccncc1,nt,nt,i,i,nt
CCCCOc1ccc(NC(=S)Nc2cc(C)nc(SCCCC)n2)cc1,nt,i,nt,nt,i
Cc1ccc(-c2csc3ncnc(Sc4nnc(CN5CCCCCC5=O)o4)c23)cc1,i,i,-6.7,i,i
O=[N+]([O-])c1ccc2nc(-c3ccccc3)n(OCc3ccc(Cl)cc3)c2c1,nt,i,-4.5,i,i
Cc1cc(C)c(C#N)c(SCC2COc3ccccc3O2)n1 (configuration not stated),i,i,i,-3.3,i
NC(=O)CC(NSc1ccccc1[N+](=O)[O-])C(=O)O (configuration not stated),nt,nt,i,nt,nt
Cc1cnc(NC(=O)Cc2c[nH]c3ccccc23)s1,nt,i,i,i,i
Cc1cccc(OCCCCc2c(C)n[nH]c2C)c1C,i,90,i,i,i
O=C(O)c1ccc(-n2nnnc2SCc2ccccc2F)cc1,i,i,-4.1,nt,i
FC(F)(F)c1nc(N2CCCC2)ncc1-c1nnnn1-c1ccc(Cl)cc1,nt,55,-4.8,i,i
Cn1cc(C(F)(F)F)nc1-c1ccc(OCC(O)CNCCOc2ccc(O)c(C(N)=O)c2)cc1 (configuration not stated),nt,nt,i,nt,nt
Cn1c(-c2nnn(-c3ccc(F)cc3)n2)cc2ccccc21,nt,nt,i,nt,nt
COc1cc2c(cc1OC)C1=NC(=O)CN1C(SCc1ccccc1)=N2,nt,i,nt,i,i
Cn1c(CSc2nc3ccccc3s2)n[nH]c1=S,i,i,i,i,i
CN1c2ccccc2C(O)=C(C(=S)Nc2ccc(F)c(Cl)c2)S1(=O)=O,nt,84.0,-10.8,i,i
COc1cccc(=O)c2c(C)n(-c3cc(C)cc(C)c3)c(C)c12,nt,nt,-5.1,i,nt
Cc1ccc(SCCNC(=S)Nc2ccc(C)c(C)c2)cc1,nt,nt,-4.4,i,nt
CCOc1cc(/C=N/O)cc(Cl)c1OC,nt,nt,i,i,nt
O=C(NN=C1c2ccccc2-c2ccccc21)c1ccccc1Br,nt,i,-4.01,i,i
CCOc1ccc(N2C(=O)CS/C2=N/NC(=O)COc2ccc3ccccc3c2)cc1,nt,nt,-3.5,i,nt
O=C1C(c2ccccc2)SC(=Nc2ccccc2)N1S(=O)(=O)c1ccccc1 (configuration not stated),nt,i,i,i,i
O=C(NCCOC12CC3CC(CC(C3)C1)C2)c1cccc(Br)c1,nt,nt,i,i,nt
CC(C)CNC(=O)c1c2c(nc3ccccc13)-c1ccccc1CC2,nt,nt,i,i,nt
CCCCNC(=O)c1onc(CSc2ccc(F)c(F)c2)c1C(=O)NCCCC,nt,nt,i,nt,nt
SMILES,E coli RNAP,CD11b adhes inh,Cav3 T inh,Pyk2 oligo antag,CD11b adhes enh
O=C(C(Sc1ccccc1)c1ccccc1)N1CCN(c2ccccc2F)CC1 (configuration not stated),nt,i,-4,i,i
Cc1sc(NC(=O)C2CC=CCC2C(=O)O)c(C(=O)OC(C)C)c1C (configuration not stated),nt,i,i,i,i
Cc1cccc(OCCCCc2c(C)n[nH]c2C)c1,i,i,-5.8,i,i
CCOc1cc(/C=C2/SC(=Nc3ccccc3)N(Cc3cccnc3)C2=O)ccc1OCC#N,nt,i,i,-3.6,i
O=C(CSCc1cnn(-c2ccccc2)c1-n1cccc1)NCc1cccs1,i,i,-6.3,i,i
CCNc1nc(OC)nc(N2CCC(Cc3ccccc3)CC2)n1,nt,i,nt,nt,i
COC(=O)CCC(=O)OC1(C)C(=O)C=C2C=C(C3CC3)OC=C2C1=O (configuration not stated),nt,nt,i,nt,nt
CCCc1nc2ccccc2n1CCOC,nt,i,i,i,i
Oc1ccccc1-c1nnc(COc2ccccc2)o1,i,i,i,nt,i
CCOCN(C(=O)Cn1c(COC)nc2ccccc21)c1c(C)cccc1CC,nt,i,-3.3,i,i
Cc1ccc(C(=O)NNC(=O)C2CCCN(c3ncccn3)C2)cc1 (configuration not stated),nt,nt,i,i,nt
CC(=O)Nc1nc2nc(-c3ccccc3)cc(-c3ccccc3)n2n1,nt,i,i,i,i
Cc1ccc(C)c(NS(=O)(=O)c2cc(C(=O)NCCC3=CCCCC3)ccc2C)c1,nt,i,i,i,i
Cc1cc(C)c(N=C2CCCN2Cc2ccccc2)c(C#N)c1,nt,nt,-4.8,i,nt
COc1ccccc1/C=N/Nc1nncc2ccccc12,nt,i,nt,nt,i
CCOc1ccc(NC(=O)CC2C(=O)N(c3cccc(OC)c3)C(=O)N2C(C)C)cc1 (configuration not stated),nt,nt,i,nt,nt
COCc1c(C(=O)N2CCN(c3ccc(C(F)(F)F)cn3)CC2)oc2ccccc12,nt,i,-4.7,i,i
CCOC(=O)c1cnn(-c2cc(Oc3ccccc3)ncn2)c1N,nt,52,i,i,i
O=C(NCC1CC1)c1cc(-c2ccccc2)nn1CC1CC(c2cccc([N+](=O)[O-])c2)=NO1 (configuration not stated),nt,nt,i,nt,nt
O=C(CN1CCN(c2ccccn2)CC1)N(c1ccccc1)c1ccc2ccccc2c1,i,i,-6.3,i,i
COc1cc(C(=O)NS(=O)(=O)c2ccccc2C)ccc1Cc1cn(C)c2ccc(NC(=O)OC3CCCC3)cc12,nt,nt,-5.9,nt,nt
O=C(Nc1ccccc1)C1=C[C@@H](c2coc3ccccc3c2=O)C[C@@H](OCCCCO)O1,nt,nt,i,nt,nt
c1ccc(-c2nc(NCc3cccnc3)c3ccccc3n2)cc1,nt,i,i,-3.7,i
Cc1ccccc1NC(=O)CSc1nc2ccccc2o1,nt,i,i,i,i
O=C(/C=C/c1cc([N+](=O)[O-])ccc1OC(F)F)NCc1ccc(F)cc1,nt,i,-6.1,i,i
SMILES,E coli RNAP,CD11b adhes inh,Cav3 T inh,Pyk2 oligo antag,CD11b adhes enh
Cc1ccccc1N(CC(=O)N/N=C/c1ccc(N(C)C)cc1)C(=O)c1ccccc1,nt,i,-4.47,i,i
CC(C)CN1C(=S)SC(C)(C)C1n1oc(=O)n(-c2ccc(Cl)cc2)c1=O (configuration not stated),nt,i,-4.1,i,i
Cc1ccccc1N(CC(=O)N/N=C/c1ccccc1Cl)C(=O)c1ccccc1,nt,i,i,i,i
CCc1ccccc1NC(=O)c1ccc(CN2CCC(Cc3ccccc3)CC2)cc1,nt,nt,-7.8,i,nt
CCN(CCCn1c(SCC#N)nc2ccccc2c1=O)c1ccccc1,i,i,-5.36,i,i
C#Cc1ccc([C@@H]2C=C(C(=O)OCC=C)O[C@H](OCCCCO)C2)cc1,nt,nt,i,nt,nt
COc1cc(NC(=O)c2ccc(COCC(F)(F)F)cc2)cc(OC)c1OC,nt,i,i,i,i
